# Data: PubChem BioAssay (NCI)
# This is part of a sample that, as a whole, favours compounds with a hit. Of some 83,000 tested, about 20% had one in any assay.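 In brief: 96-well plates, 48 h treatment, single concentration, percent growth endpoint.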 Values without a mark were called inactive. The source made the active and inactive calls. How the source made its calls: active means growth percent below 10; inactive means the rest.
# Key:
# Assay in all cases: NCI-60 one-dose screen, 48 h (100 = growth as untreated, 0 = no growth, -100 = all killed)
# Settings in all cases: 10 µM unless noted
# [1] = system: SR leukemia
# [2] = system: RPMI-8226 leukemia
# [3] = system: OVCAR-8 ovarian
# [4] = system: OVCAR-4 ovarian
# [5] = system: SK-OV-3 ovarian
# [6] = system: IGROV1 ovarian
# [7] = system: OVCAR-3 ovarian
# [8] = system: NCI/ADR-RES ovarian
# [9] = system: T-47D breast
# [10] = system: BT-549 breast
# [11] = system: MDA-MB-435 melanoma
# [12] = system: MCF7 breast
# [13] = system: HCT-116 colon
# [14] = system: HCC-2998 colon
# [15] = system: KM12 colon
# [16] = system: MDA-MB-468 breast
# [17] = system: OVCAR-5 ovarian
# [18] = system: HS 578T breast
# [19] = system: SW-620 colon
SMILES,growth [1],growth [2],growth [3],growth [4],growth [5],growth [6],growth [7],growth [8],growth [9],growth [10],growth [11],growth [12],growth [13],growth [14],growth [15],growth [16],growth [17],growth [18],growth [19]
Nc1cc2ccccc2c(=O)n1NC(=O)c1ccc(I)cc1,88.3%,98%,101%,100%,91.9%,106%,104%,101%,101%,108%,100%,93.2%,98%,114%,103%,98.9%,,,
COc1ccc(C(=O)/C=C/c2ccc3ccccc3c2)cc1S(N)(=O)=O,,-17.5% (active),-60.6% (active),32.5%,22.5%,-8.23% (active),-41.9% (active),18.9%,-39.5% (active),,1.97% (active),-75.2% (active),-97.8% (active),-76.9% (active),-74% (active),-67% (active),-43.4% (active),68.8%,-42.8% (active)
COc1ccc(C(=O)Nc2n[nH]c(Nc3ccccc3)c2C#N)cc1,,133%,111%,118%,119%,105%,111%,109%,113%,,118%,94.8%,105%,120%,112%,112%,97.6%,114%,102%
COc1ccc(C(=O)/C=C/c2c(F)cccc2Cl)cc1S(N)(=O)=O,,-10.1% (active),3.5% (active),42.9%,27%,21.6%,-63.4% (active),12.2%,-5.64% (active),,6.73% (active),-4.58% (active),-89.6% (active),-46.2% (active),-41.1% (active),-3.57% (active),25%,27%,4.6% (active)
O=C1Nc2cc(Cl)ccc2/C1=C/c1cccc(OCc2ccccn2)c1,-0.484% (active),-5.52% (active),-21% (active),49.1%,52.1%,17.2%,23.5%,-16.7% (active),26%,-12.6% (active),-39.9% (active),7.87% (active),0.558% (active),,19.4%,,,,
COc1ccc(NC(=O)Cn2c3c(sc2=O)[C@H]2[C@@H](O)[C@@H](O)[C@H](O)[C@@H]2CS3)cc1,99.1%,,103%,106%,107%,104%,109%,107%,100%,110%,101%,93.8%,103%,114%,102%,107%,105%,107%,105%
Cc1nc(Nc2ncc(C(=O)Nc3c(C)cccc3Cl)s2)cc(N2CCN(CCCNC(=O)COc3ccc(C4CCC(=O)NC4=O)cc3)CC2)n1 (stereo not drawn),20%,76.4%,34%,85.8%,-17.9% (active),-45.2% (active),72%,106%,64.1%,68.5%,81%,,42.2%,114%,82%,-23.4% (active),,-16% (active),118%
CCN1CCN(Cc2ccc(C(=O)Nc3cccc(C#Cc4cccc5[nH]nc(N)c45)c3)cc2C(F)(F)F)CC1,,-30.9% (active),-96.8% (active),-24.8% (active),-69.2% (active),-44.7% (active),-22.1% (active),-27% (active),-67.2% (active),,-69.1% (active),-84.9% (active),-86.8% (active),-91.5% (active),-73.2% (active),-85.5% (active),-88.8% (active),-15.8% (active),-50.5% (active)
O=C(/C=C/c1ccc(O)c(O)c1)NC1CCOC1O (stereo not drawn),,97.4%,95.7%,108%,94.8%,111%,103%,105%,92.8%,108%,101%,90.7%,103%,99.2%,102%,109%,114%,89.1%,109%
O=C(Cn1c2c(sc1=O)[C@H]1[C@@H](O)[C@@H](O)[C@H](O)[C@@H]1CS2)N1CCOCC1,99.6%,,108%,102%,94.1%,105%,105%,104%,93.6%,99.3%,101%,98.4%,110%,111%,103%,105%,,93.3%,107%
COc1cc2c(c(OC)c1OC)C(=O)CC(c1cccc(NC(=O)c3cc(N)ccc3Cl)c1)O2 (stereo not drawn),,40.2%,18.8%,52.7%,65.6%,72.9%,33.8%,20.5%,35.4%,23.3%,-41.3% (active),14%,34.7%,95.7%,49.2%,5.35% (active),100%,80.6%,37.4%
CN(C)CCn1c2ccccc2c2nc3cc(C(F)(F)F)ccc3nc21,11.1%,,35.7%,54.3%,41.5%,22.4%,69.2%,30.2%,59.4%,62.2%,40.3%,6.18% (active),16.8%,41.6%,42.9%,,38.8%,65.8%,22.5%
COc1ccc(-c2nnc3ccc(N/N=C/c4ccc(C)cc4)nn23)cc1,,94%,41.4%,36.9%,79.8%,100%,15.6%,25.8%,76%,,64.7%,57.2%,78.8%,79.1%,68.1%,89.4%,115%,29.1%,92.1%
Cc1cnc(C(=O)NNc2nc3cc(F)ccc3n3c(C(=O)N4CC5CC(C4)N5)ccc23)cn1,,48.1%,20.2%,38.4%,25.8%,39.9%,50.1%,67%,32.1%,,45.4%,18.7%,17.5%,58.7%,39.8%,13.8%,48.7%,62.9%,32%
O=C1Nc2ccc([N+](=O)[O-])cc2C1=Nc1ccccc1,,121%,106%,113%,113%,98.6%,95.3%,103%,84.1%,,111%,85.4%,106%,112%,105%,109%,103%,97.9%,102%
COc1ccc(C(=O)/C=C/c2cccnc2)cc1S(N)(=O)=O,,-7.06% (active),17.6%,91.7%,,59.5%,17%,69.1%,16.9%,,73.5%,7.45% (active),-18.1% (active),77.3%,1.84% (active),20.5%,77.2%,,13.2%
COc1ccc(C(=O)/C=C/c2ccccc2Cl)cc1S(N)(=O)=O,,120%,110%,118%,110%,101%,90.7%,104%,106%,,117%,96.2%,106%,114%,111%,109%,99.3%,107%,107%
C/C(=N\Nc1ccc(S(N)(=O)=O)cc1)c1ccc(N=Nc2c(Nc3ccccc3)[nH][nH]c2=O)cc1,,3.47% (active),-20.2% (active),42.6%,-15.5% (active),43.3%,-2.25% (active),89.6%,-30.8% (active),,-13.6% (active),-31.2% (active),0.299% (active),-24.6% (active),3.69% (active),-35.6% (active),58.3%,21.5%,18.1%
